Values joined by “and” are separate entries in the source; they are usually repeats but may differ in a detail not shown here. Identical values can stand only once. The source holds several records for some structures; these can differ, active in one and inactive in another. Active and inactive are the calls of the source. The calls were made as follows: active = hit-call score of the fitted dose curve at least 0.9, where 1 is the maximum; inactive = score below 0.9.

In PubChem BioAssay (EPA / NIEHS) one finds AC50 and outcome data, which are given here for 38 compounds.

Read-out in the test: Vascular cell adhesion molecule 1 (VCAM1), VCAM1 (gene 7412)
Put plainly: BSK_hDFCGF_VCAM1: BioMAP Diversity Plus: hDFCGF Assay for Vascular cell adhesion molecule 1 (VCAM1) Biomarker Activity (AID 2283065). Conditions: primary human foreskin fibroblasts; actives raise or lower the signal. The method, then:
BSK_hDFCGF is a cell-based, multiplexed-readout assay that uses foreskin fibroblast, a human skin primary cell, with measurements taken at 24 hours after chemical dosing in a 96-well plate.BSK_hDFCGF_VCAM1 is an assay component measured in the BSK_hDFCGF assay. It measures VCAM-1 antibody related to regulation of gene expression using ELISA technology.Data from the assay component BSK_hDFCGF_VCAM1 was analyzed into 1 assay endpoint. This assay endpoint, BSK_hDFCGF_VCAM1, was analyzed with bidirectional fitting relative to DMSO as the negative control and baseline of activity. Using a type of binding reporter, gain or loss-of-signal activity can be used to understand changes in the signaling as they relate to the gene VCAM1. Furthermore, this assay endpoint can be referred to as a primary readout, because this assay has produced multiple assay endpoints where this one serves a signaling function. To generalize the intended target to other relatable targets, this assay endpoint is annotated to the cell adhesion molecules intended target family, where the subfamily is Immunoglobulin CAM.
The levels of cell surface (or secreted, indicated by the prefix "s") biomarker endpoints were measured by ELISA. Overt cytotoxicity to cells in confluent adherent cultures (all systems other than the BT system) was assessed by measuring total protein levels using sulforhodamine B (SRB) staining in parallel cultures at the time of biomarker measurements, indicated as SRB endpoints. For proliferation assays for adherent cell types, individual cell types are cultured at sub-confluence and relative cell numbers quantified by SRB staining at time points optimized for each system (48 h: 3C and CASM3C systems; 72 h: BT and HDF3CGF systems; 96 h: SAg system). SRB was performed by staining cells with 0.1% SRB after fixation with 10% TCA and reading wells at 560 nm.Viability and proliferation of PBMC (T cells) was quantified by Alamar Blue reduction for the SAg and BT systems. For PBMC viability (referred to as PBMC Cytotoxicity within the assay endpoint names), cells were plated (75,000/well in a 96-well plate) and then chemical samples added for 1 h before addition of activators, SEB and TSST-1 (20 ng/mL final concentration each). Cells were incubated for 90 h. Then, Alamar Blue (20 uL/well) (Invitrogen, Cat DAL1100) was added for 6 h, and the plates were read with a fluorescence microplate reader at 546/580 nm (excitation/emission). For PBMC proliferation, cells were plated and activated as above but incubated for only 16 h prior to addition of Alamar Blue. Plates were read after 6 h.
With `CC1(C)C2=CCCC(C)(C)[C@]23CC[C@H]1C3`, the AC50 was 32.9 µM (active).
As to `O=C1OC[C@H](Cc2cccc(O)c2)[C@H]1Cc1cccc(O)c1`, the outcome was inactive.
With `O=C(Nc1ccc2c(O)c(N=Nc3ccc(N=Nc4ccc(S(=O)(=O)O)cc4)cc3)c(S(=O)(=O)O)cc2c1)c1ccccc1`, the result was inactive and the AC50 is 15.1 µM (active).
As for `O=C1OC2(c3ccccc31)c1ccc(O)c(Br)c1Oc1c2ccc(O)c1Br`, the AC50 is 7.49 µM (active).
With `O=CN1CCOCC1`, the outcome was inactive.
`C1=CC2C3C=CC(C3)C2C1` (stereo not given): the result was inactive.
Same read-out and setting: the value for `CN(C)C(=O)Nc1ccc(Oc2ccc(Cl)cc2)cc1` was “inactive”.
With `CC1(C)CCC[C@]2(C)[C@H]3CCO[C@]3(C)CC[C@@H]12`, the AC50 is 38.1 µM (active) and 33.9 µM (active).
For `COc1ccc(CCN2CCC(Nc3nc4ccccc4n3Cc3ccc(F)cc3)CC2)cc1`, the result was inactive.
Still for that read-out and setting: the value for `CC=Cc1ccc(OCC)c(O)c1` was “inactive”.
The same measure, in the same setting: the value for `IC(I)I` was “inactive”.
Turning to `CN(C)C(=S)SC(=S)N(C)C`, the AC50 is 31.2 µM (active).
As to `CCCCOC(=O)CCCCCCCC(=O)OCCCC`, the result was inactive.
On the same count and under the same terms, the value for `Cc1cc(CCC(=O)OCCOCCOCCOC(=O)CCc2cc(C)c(O)c(C(C)(C)C)c2)cc(C(C)(C)C)c1O` was “inactive”; that for `CC(C=O)Cc1ccc(C(C)(C)C)cc1` (stereo not given) was “inactive”.
Still for that read-out and setting: the value for `CCCCCCCCCCCCCCCC(=O)OC/C=C(C)/C=C/C=C(C)/C=C/C1=C(C)CCCC1(C)C` was “inactive”.
In the case of `c1ccc(CCc2ccccc2)cc1`, the AC50 was 30.9 µM (active).
On the same count and under the same terms, the value for `CC(C)(C)CC(C)(C)c1ccc(OCCOCC[N+](C)(C)Cc2ccccc2)cc1` was 6.9 µM (active); that for `CCC(C)c1cc([N+](=O)[O-])cc([N+](=O)[O-])c1OC(=O)OC(C)C` (stereo not given) was 7.79 µM (active).
As to `CSCCC=O`, the result was inactive.
`CC(C)(N=C=O)c1cccc(C(C)(C)N=C=O)c1`: the result was inactive.
As for `CCCCCCC(CO)CCCC` (stereo not given), the AC50 is 32.5 µM (active) and 36.7 µM (active).
Take `CS(=O)(=O)OCCCCOS(C)(=O)=O`: the outcome was inactive.
On to `CCOC(=O)C(C#N)=C(c1ccccc1)c1ccccc1`, for which the AC50 was 14.6 µM (active) and the outcome was inactive.
For the compound `COc1ccc(OC)c(N=Nc2c(O)ccc3ccccc23)c1`, the AC50 was 1.42 µM (active).
Regarding `C=CC(C)(O)CCC=C(C)C` (stereo not given), the result was inactive.
As for `C[C@@H]1CCN(C(=O)[C@H](CCCN=C(N)N)NS(=O)(=O)c2cccc3c2NC[C@H](C)C3)[C@@H](C(=O)O)C1`, the outcome was inactive.
Same read-out and setting: the value for `C=C(C)C(=O)OCCOCCOCCOC(=O)C(=C)C` was “inactive”; that for `CCN(CC)C(=O)N(CC)CC` was “inactive”; that for `CC(CN=Cc1ccccc1O)N=Cc1ccccc1O` (stereo not given) was “inactive”.
Turning to `CCCCCC(C=O)=Cc1ccccc1`, the AC50 is 20 µM (active).
`CS(=O)(=O)c1ccc(C2=C(c3ccccc3)C(=O)OC2)cc1`: the result was inactive.
Turning to `CC(=O)c1c(C)c([N+](=O)[O-])c(C(C)(C)C)c([N+](=O)[O-])c1C`, the result was inactive.
Take `Oc1c(Cl)cc(Cl)c(Cl)c1Cc1c(O)c(Cl)cc(Cl)c1Cl`: the AC50 was 2.22 µM (active).
Regarding `COc1cc(Cl)c(OC)cc1N`, the result was inactive.
In the case of `CCCCN(CCCC)C(=O)N(CCCC)CCCC`, the AC50 was 9.04 µM (active).
The same measure, in the same setting: the value for `Clc1cc(Cl)c(-c2c(Cl)c(Cl)cc(Cl)c2Cl)cc1Cl` was 14.5 µM (active).
`CN(c1nccc(=O)[nH]1)C1CCN(c2nc3ccccc3n2Cc2ccc(F)cc2)CC1`: the outcome was inactive.
